Results as given in PubChem BioAssay AID1159580 (chemical genetic matrix, 2015).
Where “and” joins values, the source holds several entries; their conditions need not be identical. Equal entries are not always repeated. The campaign covered roughly 5,500 compounds. About 2,000 (36%) were called active. Roughly 18% stayed inconclusive and do not appear here. Cut-off read from the data, not from the text of the source: active = normalized growth mostly below about 0.91 (no sharp cut-off); inconclusive = no clear call, values can overlap the other calls; inactive = mostly above about 0.92. The list shows a part of the results. The source holds several records for some structures; these can differ, active in one and inactive in another.

Assay: chemical genetic growth profiling, strain panel (AID 1159580);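 note: tested at 20 µM; growth read once vehicle control cultures reached saturation at 30 °C; 1 = growth at the plate median or of vehicle wells; lower values mean less growth of the strain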
Conditions: growth OD

Measured: normalized growth

O=C(Nc1ccc([N+](=O)[O-])cc1Cl)c1cc(Cl)ccc1O
0.921 (active) and 0.992 (inactive): S. cerevisiae deletion strains, locus YNL322C, strain KRE1, stronger effect = lower value
inactive: S. cerevisiae deletion strains, locus YKL068W, stronger effect = lower value 1 | S. cerevisiae deletion strains, locus YKL085W, strain MDH1 (second series), stronger effect = lower value 1.04 | S. cerevisiae deletion strains, locus YKL085W, strain MDH1, stronger effect = lower value 1.04 | S. cerevisiae deletion strains, locus YKR026C, strain gcn3, stronger effect = lower value 0.978 | S. cerevisiae deletion strains, locus YKR091W, strain srl3, stronger effect = lower value 0.938 | S. cerevisiae deletion strains, locus YLL001W, strain dnm1, stronger effect = lower value 0.971 | S. cerevisiae deletion strains, locus YLL026W, stronger effect = lower value 0.939 | S. cerevisiae deletion strains, locus YLL041C, strain sdh2, stronger effect = lower value 0.931 | S. cerevisiae deletion strains, locus YLR058C, strain SHM2, stronger effect = lower value 0.948 | S. cerevisiae deletion strains, locus YLR102C, strain apc9, stronger effect = lower value 1 | S. cerevisiae deletion strains, locus YLR113W, strain HOG1, stronger effect = lower value 1.01 | S. cerevisiae deletion strains, locus YLR258W, strain gsy2, stronger effect = lower value 0.977 | S. cerevisiae deletion strains, locus YLR268W, strain sec22, stronger effect = lower value 0.964 | S. cerevisiae deletion strains, locus YLR330W, strain CHS5, stronger effect = lower value 0.942 | S. cerevisiae deletion strains, locus YLR342W, strain FKS1, stronger effect = lower value 0.967 | S. cerevisiae deletion strains, locus YLR357W, strain rsc2, stronger effect = lower value 1.02 | S. cerevisiae deletion strains, locus YLR370C, strain arc18, stronger effect = lower value 0.949 | S. cerevisiae deletion strains, locus YLR371W, strain rom2, stronger effect = lower value 1 | S. cerevisiae deletion strains, locus YML016C, strain PPZ1, stronger effect = lower value 0.975 | S. cerevisiae deletion strains, locus YML120C, strain ndi1, stronger effect = lower value 0.975 | S. cerevisiae deletion strains, locus YMR058W, strain fet3, stronger effect = lower value 0.966 | S. cerevisiae deletion strains, locus YMR125W, strain sto1, stronger effect = lower value 0.999 | S. cerevisiae deletion strains, locus YMR129W, stronger effect = lower value 0.937 | S. cerevisiae deletion strains, locus YMR223W, strain ubp8, stronger effect = lower value 1.09 | S. cerevisiae deletion strains, locus YMR263W, strain SAP30, stronger effect = lower value 0.991 | S. cerevisiae deletion strains, locus YNL067W, strain RPL9B, stronger effect = lower value 0.925 | S. cerevisiae deletion strains, locus YNL183C, strain NPR1, stronger effect = lower value 0.933 | S. cerevisiae deletion strains, locus YNL224C, strain SQS1, stronger effect = lower value 0.972 | S. cerevisiae deletion strains, locus YNL248C, strain rpa49, stronger effect = lower value 0.969 | S. cerevisiae deletion strains, locus YNL250W, strain rad50, stronger effect = lower value 1.01 | S. cerevisiae deletion strains, locus YNL271C, strain bni1, stronger effect = lower value 0.999 | S. cerevisiae deletion strains, locus YNL298W, strain CLA4, stronger effect = lower value 1 | S. cerevisiae deletion strains, locus YNL307C, strain MCK1, stronger effect = lower value 0.986 | S. cerevisiae deletion strains, locus YNL322C, strain KRE1 (second series), stronger effect = lower value 1.06 | S. cerevisiae deletion strains, locus YNR049C, strain mso1, stronger effect = lower value 1 | S. cerevisiae deletion strains, locus YOL006C, strain TOP1, stronger effect = lower value 0.632 | S. cerevisiae deletion strains, locus YOL012C, strain htz1 0.729 | S. cerevisiae deletion strains, locus YOR001W, strain rrp6, stronger effect = lower value 0.944 | S. cerevisiae deletion strains, locus YOR061W, strain CKA2, stronger effect = lower value 0.969 | S. cerevisiae deletion strains, locus YOR069W, strain VPS5, stronger effect = lower value 0.96 | S. cerevisiae deletion strains, locus YOR136W, strain idh2, stronger effect = lower value 1.03 | S. cerevisiae deletion strains, locus YOR184W, strain ser1, stronger effect = lower value 1.03 | S. cerevisiae deletion strains, locus YOR231W, strain MKK1, stronger effect = lower value 1.01 | S. cerevisiae deletion strains, locus YOR290C, strain snf2, stronger effect = lower value 0.98 | S. cerevisiae deletion strains, locus YOR316C, strain cot1, stronger effect = lower value 1.02 | S. cerevisiae deletion strains, locus YPL106C, strain sse1, stronger effect = lower value 0.962 | S. cerevisiae deletion strains, locus YPL240C, strain hsp82, stronger effect = lower value 1.01 | S. cerevisiae deletion strains, locus YPL256C, strain CLN2, stronger effect = lower value 0.994 | S. cerevisiae deletion strains, locus YPR119W, strain clb2, stronger effect = lower value 1.06 | S. cerevisiae deletion strains, locus YPR141C, strain kar3, stronger effect = lower value 1.02 | S. cerevisiae deletion strains, locus YPR163C, strain tif3, stronger effect = lower value 1.04 | S. cerevisiae deletion strains, locus YPR167C, strain met16, stronger effect = lower value 1.06 | S. cerevisiae deletion strains, strain wtn01, stronger effect = lower value 1.03 | S. cerevisiae strains, strain wild type, stronger effect = lower value 0.904
active: S. cerevisiae deletion strains, locus YKL009W, strain mrt4, stronger effect = lower value 1.2 [resistant] | S. cerevisiae deletion strains, locus YKL160W, strain elf1, stronger effect = lower value 0.773 | S. cerevisiae deletion strains, locus YKR001C, strain vps1, stronger effect = lower value 0.459 | S. cerevisiae deletion strains, locus YLR027C, strain aat2, stronger effect = lower value 0.92 | S. cerevisiae deletion strains, locus YLR039C, strain RIC1, stronger effect = lower value 0.289 | S. cerevisiae deletion strains, locus YLR221C, strain rsa3, stronger effect = lower value 0.906 | S. cerevisiae deletion strains, locus YLR262C, strain YPT6 (second series), stronger effect = lower value 0.241 | S. cerevisiae deletion strains, locus YLR262C, strain YPT6, stronger effect = lower value 0.193 | S. cerevisiae deletion strains, locus YLR320W, strain mms22, stronger effect = lower value 0.833 | S. cerevisiae deletion strains, locus YLR342W, strain FKS1 (second series), stronger effect = lower value 0.667 | S. cerevisiae deletion strains, locus YLR384C, strain iki3, stronger effect = lower value 1.09 [resistant] | S. cerevisiae deletion strains, locus YLR418C, strain cdc73, stronger effect = lower value 0.793 | S. cerevisiae deletion strains, locus YML124C, strain tub3, stronger effect = lower value 1.17 [resistant] | S. cerevisiae deletion strains, locus YMR078C, strain ctf18, stronger effect = lower value 1.17 [resistant] | S. cerevisiae deletion strains, locus YMR205C, strain PFK2, stronger effect = lower value 0.759 | S. cerevisiae deletion strains, locus YMR231W, strain pep5, stronger effect = lower value 0.901 | S. cerevisiae deletion strains, locus YNL071W, strain lat1, stronger effect = lower value 0.809 | S. cerevisiae deletion strains, locus YNL175C, strain NOP13, stronger effect = lower value 0.868 | S. cerevisiae deletion strains, locus YNL197C, strain WHI3, stronger effect = lower value 0.789 | S. cerevisiae deletion strains, locus YNL209W, strain ssb2, stronger effect = lower value 0.925 | S. cerevisiae deletion strains, locus YNL233W, strain BNI4, stronger effect = lower value 0.803 | S. cerevisiae deletion strains, locus YNR052C, strain pop2, stronger effect = lower value 1.12 [resistant] | S. cerevisiae deletion strains, locus YOL147C, strain pex11, stronger effect = lower value 1.19 [resistant] | S. cerevisiae deletion strains, locus YOR070C, strain gyp1, stronger effect = lower value 0.842 | S. cerevisiae deletion strains, locus YOR080W, strain dia2, stronger effect = lower value 0.904 | S. cerevisiae deletion strains, locus YOR083W, strain WHI5 (second series), stronger effect = lower value 0.751 | S. cerevisiae deletion strains, locus YOR083W, strain WHI5, stronger effect = lower value 0.88 | S. cerevisiae deletion strains, locus YOR106W, strain vam3, stronger effect = lower value 0.843 | S. cerevisiae deletion strains, locus YOR144C, strain elg1, stronger effect = lower value 1.19 [resistant] | S. cerevisiae deletion strains, locus YOR265W, strain rbl2, stronger effect = lower value 0.928 | S. cerevisiae deletion strains, locus YOR270C, strain vph1, stronger effect = lower value 0.666 | S. cerevisiae deletion strains, locus YPL051W, strain arl3, stronger effect = lower value 0.607 | S. cerevisiae deletion strains, locus YPL055C, strain LGE1, stronger effect = lower value 0.731 | S. cerevisiae deletion strains, locus YPL078C, strain atp4, stronger effect = lower value 0.866
0.393 (active) and 0.947 (inactive): S. cerevisiae deletion strains, locus YMR307W, strain GAS1, stronger effect = lower value
0.924 (inactive) and 0.687 (active): S. cerevisiae deletion strains, locus YNL153C, strain GIM3, stronger effect = lower value
0.815 (active) and 0.99 (inactive): S. cerevisiae deletion strains, locus YJR075W, strain HOC1, stronger effect = lower value
